Experiment [1] deals with 6-phosphogluconate dehydrogenase, decarboxylating (Homo sapiens) (UniProt P52209). The experiment is described as follows: inhibition of human phosphogluconate dehydrogenase – biochemical, recombinant enzyme, NADPH absorbance, primary screen (AID 1159550). Conditions: recombinant 6PGD, NADPH absorbance 341 nm; at 10 µM; stronger effect = higher value.
Experiment [2] in a line: viability loss in pontine glioma line – cell-based, SU-DIPG-XVII, MIPE5.0, CellTiter-Glo, qHTS, dose response (AID 1347060; cut-off not given, nearly all actives have AC50 up to about 26 µM;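 on AC50: cells exposed to compound for 48 hours before viability readout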). Particulars: CellTiter-Glo ATP luminescence.
The nature of experiment [3]: viability loss in pontine glioma line – cell-based, JHH-DIPG-1, MIPE4.0, CellTiter-Glo, qHTS, dose response (AID 1347062; cut-off not given, nearly all actives have AC50 up to about 27 µM). Conditions: JHH-DIPG-1 viability, CellTiter-Glo ATP luminescence. A general note: In ATP-based viability assays light output follows the ATP content of the culture.
Experiment [4] in a line: viability loss in pontine glioma line – cell-based, SU-DIPG-IV, MIPE4.0, CellTiter-Glo, qHTS, dose response (AID 1347063; cut-off not given, nearly all actives have AC50 up to about 30 µM;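 further: compound exposure lasted 48 hours before the viability readout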). Particulars: CellTiter-Glo ATP luminescence.
A short description of experiment [5]: JHH-DIPG-1 glioma cell viability, MIPE5.0 library, CellTiter-Glo luminescence, qHTS (AID 1347067; cut-off not given, nearly all actives have AC50 up to about 26 µM;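 further: cells exposed to compound for 48 hours before readout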). Particulars: JHH-DIPG-1 glioma viability, CellTiter-Glo ATP luminescence.
The target of experiment [6] is Mitogen-activated protein kinase 7 (Homo sapiens) (UniProt Q13164). The experiment is described as follows: Gal4-ERK5 driven luciferase induction – cell-based, HTS, primary screen (AID 1508626;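 active means luciferase signal above three times the same-plate solvent-only control wells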;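 further: luciferase driven by Gal4-ERK5 fusion binding five Gal4 sites before minimal TATA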). Conditions: HeLa Gal4-ERK5 transactivation, 18 h, at 5 µM, stronger effect = higher value.
Mitogen-activated protein kinase 7 (Homo sapiens), sequence (Q13164 whole entry, looked up, the tested form may be a part): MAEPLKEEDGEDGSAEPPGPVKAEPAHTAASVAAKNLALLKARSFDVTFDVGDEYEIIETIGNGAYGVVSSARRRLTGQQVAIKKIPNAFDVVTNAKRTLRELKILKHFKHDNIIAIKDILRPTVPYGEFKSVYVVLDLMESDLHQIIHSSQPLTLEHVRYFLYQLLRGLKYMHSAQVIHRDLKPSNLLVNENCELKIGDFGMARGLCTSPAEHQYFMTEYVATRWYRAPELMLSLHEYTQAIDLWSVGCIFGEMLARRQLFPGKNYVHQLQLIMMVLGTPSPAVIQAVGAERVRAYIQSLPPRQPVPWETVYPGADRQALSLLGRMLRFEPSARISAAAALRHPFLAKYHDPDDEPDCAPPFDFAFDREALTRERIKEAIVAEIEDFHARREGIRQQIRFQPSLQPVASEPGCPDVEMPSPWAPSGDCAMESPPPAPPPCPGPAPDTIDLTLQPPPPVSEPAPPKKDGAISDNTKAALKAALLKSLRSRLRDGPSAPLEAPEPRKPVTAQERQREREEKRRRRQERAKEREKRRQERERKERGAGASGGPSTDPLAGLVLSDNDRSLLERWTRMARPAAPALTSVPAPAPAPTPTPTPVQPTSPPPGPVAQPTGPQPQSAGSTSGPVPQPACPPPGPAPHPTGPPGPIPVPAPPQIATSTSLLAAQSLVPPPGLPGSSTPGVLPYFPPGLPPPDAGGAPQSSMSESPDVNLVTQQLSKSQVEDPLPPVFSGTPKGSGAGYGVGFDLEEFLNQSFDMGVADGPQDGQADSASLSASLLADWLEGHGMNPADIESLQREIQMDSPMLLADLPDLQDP
Experiment [7] in a line: P. berghei load reduction in hepatocytes – cell-based, HepG2, luciferase luminescence, HepG2 viability, primary screen (AID 624349; in the data active means parasite load remaining mostly below about 12%, no sharp cut-off; inactive means mostly above about 10%;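 further: 100% = mean of DMSO negative control wells on the same plate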). Conditions: P. berghei liver stage in HepG2, luciferase luminescence, concentration not given here; parasite load remaining: stronger effect = lower value; viability: measured here: HepG2 viability without parasites.
Experiment [8] is described as follows: viability loss in pontine glioma line – cell-based, SU-DIPG-XIII, MIPE4.0, CellTiter-Glo, qHTS, dose response (AID 1347061; cut-off not given, nearly all actives have AC50 up to about 37 µM;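 further: cells exposed to compound for 48 hours before readout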). Conditions: CellTiter-Glo ATP luminescence.
Experiment [9] in a line: viability loss with induced miR-34 in A549 – imaging, A549 dox-inducible miR-34, nuclei and caspase counts, primary screen (AID 1347080;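 active means compounds whose cell count with miR-34 switched on is under 0.7 times the count with it off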). Particulars: A549 miR-34 inducible, Hoechst nuclei count, 48 h.
Experiment [10] is described as follows: MELAS cybrid and Rieske KO viability enhancers – cell-based, MELAS cybrids, Rieske KO mouse fibroblasts, CellTiter-Glo, primary screen (AID 1508586;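 active means mean z-score across replicates of 1.96 or higher in either the MELAS or the Rieske mutant cell line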;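 further: z relative to plate mean and SD of compound and empty wells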). Particulars: low glucose.
Experiment [11] in a line: galactose survival enhancers in mitochondrial complex I cybrids – cell-based, galactose medium, ATP luminescence, primary screen (AID 1645843;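 active means z-score of at least 1.8 in each of two replicates, scored against plate mean and spread of sample wells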;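 further: positive z means more ATP and so rescue of galactose-driven cybrid death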). Conditions: complex I mutant cybrid cells, 72 h, stronger effect = higher value.
Experiment [12] can be described thus: growth inhibition, single agents and combos, ICB984, cell-based, cisplatin or BGB combos, synergistic combos for chromothripsis tumors (AID 1671451; call rule not given here;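 further: cells exposed for 96 hours before readout; 0% = vehicle DMSO and 100% = killing by high DMSO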). Conditions: ICB984 medulloblastoma cells, drug combinations, stronger effect = higher value.
The mark [13] stands for this setting: stronger effect = lower value, cell number ratio, induced over uninduced.
Setting [14] is: measured here: relative caspase fold change +Dox/-Dox.
[15] abbreviates: measured here: total cells with miR-34 induction, stronger effect = lower value.
The mark [16] stands for this setting: measured here: total cells without miR-34 induction.

Several values for one entry are separate records, joined by “and”; a condition that tells them apart may be missing. Equal entries are not always repeated. Records with an inconclusive call do not appear. A structure can be active in one record and inactive in another. Activity calls are given as the source filed them.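 How the source made its calls, unless noted: active means at least 20% inhibition of 6-phosphogluconate dehydrogenase activity; inactive means the rest.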

6-phosphogluconate dehydrogenase, decarboxylating (Homo sapiens), sequence (P52209 whole entry, looked up): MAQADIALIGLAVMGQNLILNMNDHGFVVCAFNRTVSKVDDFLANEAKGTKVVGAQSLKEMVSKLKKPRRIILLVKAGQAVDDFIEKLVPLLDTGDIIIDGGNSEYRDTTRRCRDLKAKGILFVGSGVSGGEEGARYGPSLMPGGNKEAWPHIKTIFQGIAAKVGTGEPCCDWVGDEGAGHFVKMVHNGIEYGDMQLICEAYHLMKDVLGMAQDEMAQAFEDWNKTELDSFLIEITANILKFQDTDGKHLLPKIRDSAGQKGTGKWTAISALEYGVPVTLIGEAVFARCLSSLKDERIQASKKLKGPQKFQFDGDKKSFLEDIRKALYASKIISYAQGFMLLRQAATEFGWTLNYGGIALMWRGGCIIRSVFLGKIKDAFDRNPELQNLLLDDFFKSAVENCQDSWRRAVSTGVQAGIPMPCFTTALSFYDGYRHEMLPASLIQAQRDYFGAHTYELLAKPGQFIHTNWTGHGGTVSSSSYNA

Consider `CC(C)(O)CC[C@@H](O)[C@](C)(O)[C@H]1CC[C@@]2(O)C3=CC(=O)[C@@H]4C[C@@H](O)[C@@H](O)C[C@]4(C)[C@H]3CC[C@]12C`, for which, in experiment [1], the inhibition is 8% (inactive). Moreover, the outcome in experiment [2], in experiment [3], in experiment [4] and in experiment [5] was inactive. Moreover, the luciferase signal in [6] was 60 AU (inactive).

Regarding `CCC(=O)NCC[C@@H]1CCc2ccc3c(c21)CCO3`, in [7], the parasite load remaining was 159% (inactive) and -0.665% (active). In addition, the viability in experiment [7] was 88.5% and 95.2%. Besides, the inhibition in experiment [1] is 11.8% (inactive). The result in experiment [2], in experiment [8], in [3], in experiment [4] and in experiment [5] was inactive. Moreover, the fold change is 0.882 (inactive) in [9] (setting [13]) and 7.18 in experiment [9] (setting [14]). Further, the results for the cell count in experiment [9] (setting [15]) and in experiment [9] (setting [16]) were 11800 and 13400, respectively. The luciferase signal in experiment [6] is 72 AU (inactive).

Turning to `CCC[C@@H]1C[C@@H](C(=O)N[C@@H]([C@H]2O[C@H](SC)[C@H](O)[C@@H](O)[C@H]2O)[C@H](C)Cl)N(C)C1`, in [7], the parasite load remaining was 69.6% (inactive) and 41% (inactive). Further, the viability in experiment [7] was 232% and 102%. Moreover, in experiment [1], the inhibition is 8.56% (inactive). Moreover, the molecule was classed as inactive in experiment [2] and in experiment [5]. In addition, the fold change in experiment [9] (setting [13]) was 0.93 (inactive) and 0.912 (inactive); in experiment [9] (setting [14]), 1.22 and 1. The cell count in experiment [9] (setting [15]) is 9830 and 9930; in [9] (setting [16]) it was 10600 and 10900. In addition, the z-score in experiment [10] (MELAS cybrid survival, CellTiter-Glo 48 h, stronger effect = higher value) is -0.831 (inactive) and -0.519 (inactive); in experiment [10] (Rieske KO mouse fibroblast survival, CellTiter-Glo 72 h) it was -0.0935 and -0.00307; in experiment [11], -0.225 (inactive) and 0.615 (inactive). Further, in [6], the luciferase signal is 136 AU (inactive).

Regarding `COc1cc(NS(C)(=O)=O)ccc1Nc1c2ccccc2nc2ccccc12`, the inhibition was -14.7% (inactive) in experiment [1]; -6.17% and -3.09% in [12] (BGB IC20 combo, at 0.005 µM); 3.68% and -48.5% in [12] (BGB IC40 combo, at 0.005 µM); 39.5% and 18.4% in [12] (BGB IC40 combo, at 0.05 µM); -24.7% (inactive) and -27.8% (inactive) in [12] (at 0.5 µM); 39.5% and 15.2% in [12] (cisplatin combo, at 0.05 µM). In addition, the inhibition in experiment [12] (cisplatin combo, at 0.5 µM) is -38.9% and -24.5%; in experiment [12] (cisplatin combo, at 5 µM) it was -5% and -33%; in experiment [12] (measured here: 5 uM single agent, at 5 µM) it was 3.59% and -0.607%. Further, the AC50 is 934 nM (active) in [2] and 16600 nM (active) in experiment [5]. Moreover, the fold change in [9] (setting [13]) was 0.846 (inactive); in experiment [9] (setting [14]) it was 1.94. In addition, the cell count in experiment [9] (setting [15]) is 867; in [9] (setting [16]), 1020. Moreover, in experiment [6], the luciferase signal was 52 AU (inactive). Besides, the z-score in experiment [11] was -1.31 (inactive).

Turning to `O=C1c2c(O)cccc2[C@H]([C@@H]2O[C@H](CO)[C@@H](O)[C@H](O)[C@H]2O)c2cc(CO)cc(O)c21`, the inhibition in experiment [1] was -1.53% (inactive). Also, the result in experiment [8] and in experiment [3] was inactive. The luciferase signal in [6] was 44 AU (inactive).

As to `COc1ccc(CCC(=O)c2c(O)cc(O[C@@H]3O[C@H](CO)[C@@H](O)[C@H](O)[C@H]3O[C@@H]3O[C@@H](C)[C@H](O)[C@@H](O)[C@H]3O)cc2O)cc1O`, the inhibition in [1] is -14.9% (inactive). Moreover, the AC50 in experiment [8] is 2350 nM (active). In addition, the result in experiment [3] and in [4] was inactive. In [6], the luciferase signal is 36 AU (inactive).

For `O=C(/C=C/c1ccc(O)c(O)c1)O[C@H](Cc1ccc(O)c(O)c1)C(=O)O`, the inhibition in experiment [1] is -3.01% (inactive). The fold change is 0.903 (inactive) and 0.98 (inactive) in [9] (setting [13]); 1.31 and 0.699 in experiment [9] (setting [14]). Besides, the cell count in [9] (setting [15]) is 5220 and 9720; in [9] (setting [16]) it was 5780 and 9920. Also, the luciferase signal in [6] was 44 AU (inactive). The z-score in experiment [11] is 0.02 (inactive).

Regarding `COc1c(O)cc2c(c1O)[C@@H]1O[C@H](CO)[C@@H](O)[C@H](O)[C@H]1OC2=O`, in experiment [1], the inhibition is 2.56% (inactive). Besides, the result in [8], in [3] and in experiment [4] was inactive. Further, the luciferase signal in [6] was 48 AU (inactive).

`C=C1C(=O)O[C@H]2[C@H]1CC/C(C)=C/CC[C@@]1(C)O[C@@H]21`: the inhibition in experiment [1] is 4.61% (inactive). Further, the fold change was 0.99 (inactive) in experiment [9] (setting [13]) and 0.618 in experiment [9] (setting [14]). Besides, the cell count in [9] (setting [15]) stood at 8550; in experiment [9] (setting [16]), 8630. The z-score in [11] is 1.27 (inactive).

Broadly, the inhibition is the change of the read-out against control, counted positive when it falls. What is called viability is a read-out of living cells in per cent, often relative to untreated cells. By AC50 is commonly meant the concentration at which the activity in the assay is half-maximal.

For the origin of these results see PubChem BioAssay.
